{"source": "ChEMBL document CHEMBL3988442", "about": "“University of Dundee, Small-Polar-MMV Screening Library” (2021)", "note": "Among all 48,000 compounds or so, about 13,000 (27%) showed an effect of 50% or more. Some of the results follow."}
{"tested_on": "Wolbachia pipientis", "experiment": "Anti-Wolbachia Cell-Based Screen", "format": "functional", "parameters": "scale not given: in the data most compounds retested in dose-response had high values", "conditions": "5 µM", "units": {"Percent Effect": "%"}}
{"smiles": "COc1ccc(CN2CCN(C(=O)N(C)C)[C@@H]3CS(=O)(=O)C[C@@H]32)cc1F", "Percent Effect": -14.55}
{"smiles": "O=C(c1cc2c(s1)CCC2)N1CCC(c2cnccn2)CC1", "Percent Effect": 151.2}
{"smiles": "Cc1ncc2c(n1)CN(Cc1nc(-c3ccsc3)oc1C)CC2", "Percent Effect": 102.9}
{"smiles": "CSCC(=O)N(Cc1ccccn1)Cc1ccccc1C", "Percent Effect": -1.935}
{"smiles": "O=C(CC(F)(F)F)N1CCc2[nH]nc(-c3ccc4c(c3)OCO4)c2C1", "Percent Effect": -1.74}
{"smiles": "Cc1cnc(CN(Cc2ccccc2)CC(O)c2cccs2)cn1", "note": "(stereo not given)", "Percent Effect": -0.3476}
{"smiles": "CN(C)CCOCC1CN(Cc2cccc(F)c2)Cc2nccn2C1.O=C(O)C(F)(F)F.O=C(O)C(F)(F)F", "note": "(stereo not given)", "Percent Effect": 63.4}
{"smiles": "CCC1CC(=O)NCc2nc3sc(C)cn3c21", "note": "(stereo not given)", "Percent Effect": 11.81}
{"smiles": "Cc1ccc(-c2csc3c(=O)[nH]c(N4CCCC(C(N)=O)C4)nc23)cc1", "note": "(stereo not given)", "Percent Effect": 13.87}
{"smiles": "O=C(Cc1cccc(O)c1)N1CCCC(O)(CN2CCCC2)CC1", "note": "(stereo not given)", "Percent Effect": 146.3}
{"smiles": "CC(=O)N(C)C1CCCc2nc(C)sc21", "note": "(stereo not given)", "Percent Effect": -2.267}
{"smiles": "O=C(c1ccsc1)N1CCc2c(CNc3nccs3)n[nH]c2C1", "Percent Effect": -7.215}
{"smiles": "COc1cc(NCc2ncc[nH]2)ccc1Br", "Percent Effect": 2.622}
{"smiles": "CC(C)(NCC(=O)NC(=O)NC1CC1)c1ccc2c(c1)OCO2", "Percent Effect": 94.42}
{"smiles": "CN(Cc1cc[nH]n1)C(C(=O)O)c1ccc(Cl)cc1", "note": "(stereo not given)", "Percent Effect": -11.22}
{"smiles": "COc1ccccc1C1CNCCN1C(=O)c1ccc(F)cc1", "note": "(stereo not given)", "Percent Effect": 170.1}
{"smiles": "CCCc1cc(C(=O)N(C)Cc2cnn(-c3cccc(OC)c3)c2)[nH]n1", "Percent Effect": 1.853}
{"smiles": "O=C(Nc1cnn(CC(=O)N2CCCCO2)c1)c1ccsc1", "Percent Effect": 8.582}
{"smiles": "Cc1cnc(NC(=O)c2cccc(CN(C)Cc3snnc3C)c2)s1", "Percent Effect": -4.019}
{"smiles": "Cn1ccc2ccnc(CC3CN(C(=O)C4CCC(F)(F)CC4)C3)c21", "Percent Effect": -0.631}
{"smiles": "CCN(CC)S(=O)(=O)CCNc1nnc(C(C)C)s1", "Percent Effect": 4.911}
{"smiles": "COc1ccc2nc(CNC(=O)C3CC4(CCNCC4)CN3C)[nH]c2c1", "note": "(stereo not given)", "Percent Effect": 101.4}
{"smiles": "Cc1cnccc1CN(C)C(=O)c1ccc(Cn2cnnn2)cc1", "Percent Effect": -17.07}
{"smiles": "CCCc1c(C(=O)N2CCN(Cc3ccccn3)CC2)cnn1C", "Percent Effect": 12.63}
{"smiles": "COc1cccc(-c2nc3c([nH]2)CCNC3)c1F", "Percent Effect": -6.974}
{"smiles": "COc1cccc(-c2nccc(C3CCCN3C)n2)c1", "note": "(stereo not given)", "Percent Effect": 102}
{"smiles": "COc1ccccc1CCc1nc(CC2CCN(C)CC2)no1", "Percent Effect": 0.6251}
{"smiles": "NC(=O)CCN1C(=O)CC(Cc2ccc(F)cc2)C1=O", "note": "(stereo not given)", "Percent Effect": 3.459}
{"smiles": "Cc1nn(C)cc1C(=O)N1C[C@H]2CC[C@@H]1CN(S(=O)(=O)N(C)C)C2", "Percent Effect": 7.621}
{"smiles": "CSC(C)(C)CNC(=O)NCC[S+]([O-])c1ccccc1", "note": "(stereo not given)", "Percent Effect": 5.192}
{"smiles": "Cn1ccnc1CN1CCC2(CC(=O)N(c3ccc4c(c3)OCO4)C2)C1.O=C(O)C(F)(F)F", "note": "(stereo not given)", "Percent Effect": -22.94}
{"smiles": "COc1cccc(OCC(=O)NS(=O)(=O)c2ccc(Br)s2)c1", "Percent Effect": 93.04}
{"smiles": "CN(C)C(=O)[C@@H]1CCO[C@@H]2CCN(c3ncccn3)C[C@H]21", "Percent Effect": 1.087}
{"smiles": "O=C(CCN1CCc2c(ncn2C2CC2)C1)NC1CCCC1", "Percent Effect": 116.5}
{"smiles": "CCc1cc(-c2ccnc3c2ccn3C)nc(N2CCOCC2)n1", "Percent Effect": 67.54}
{"smiles": "CCOc1cccc(C2CC(=O)NCc3nc(N4CCCC4)sc32)c1", "note": "(stereo not given)", "Percent Effect": -6.785}
{"smiles": "Cc1cnn(CCCNC2Cc3ccccc3C2)c1", "Percent Effect": 8.956}
{"smiles": "N#Cc1cccc(CN2CC3(CCCCN3c3cncnc3)CC2=O)c1.O=C(O)C(F)(F)F", "note": "(stereo not given)", "Percent Effect": -19.74}
{"smiles": "c1ccc2cc(OCCN3CCOC(Cn4cncn4)C3)ccc2c1", "note": "(stereo not given)", "Percent Effect": 0.3629}
{"smiles": "Cc1cnn(CC2CCCN2C(=O)c2nccnc2N)c1", "note": "(stereo not given)", "Percent Effect": 124}
{"smiles": "CNC(=O)NCC1CCC2(CCN(C(=O)c3ccccc3)CC2)CO1", "note": "(stereo not given)", "Percent Effect": 108.3}
{"smiles": "CC(C)N1CCCC(CN(C)c2ccc(Cn3ccnc3)cn2)C1", "note": "(stereo not given)", "Percent Effect": -1.53}
{"smiles": "CC(c1ccccc1)N(C)C(=O)CN1CCCc2cc(F)cc(F)c21", "note": "(stereo not given)", "Percent Effect": -34.4}
{"smiles": "CC(O)CC(C)(C)CNS(=O)(=O)c1cccc(Cl)c1C#N", "note": "(stereo not given)", "Percent Effect": -3.91}
{"smiles": "CC(C)c1nc(C2CCCN(C(=O)c3ccc4nncn4c3)C2)no1", "note": "(stereo not given)", "Percent Effect": 123.4}
{"smiles": "O=c1cc(-c2cc(O)cc(CCC3CCCCN3)c2)cc[nH]1", "note": "(stereo not given)", "Percent Effect": 29.58}
{"smiles": "O=C(CN(Cc1cccc(F)c1)CC1CCCO1)N1CCCC1", "note": "(stereo not given)", "Percent Effect": 12.97}
{"smiles": "CCN1CCC(c2nc3ccc(NC(C)C)cn3n2)CC1.O=C(O)C(F)(F)F", "Percent Effect": -4.484}
{"smiles": "Cc1noc(C)c1CN1CCN(Cc2cccnc2)c2ncccc2C1.O=C(O)C(F)(F)F.O=C(O)C(F)(F)F.O=C(O)C(F)(F)F", "Percent Effect": -12.75}
{"smiles": "O=C(c1ccsc1)N1CC(C(=O)N2CCOCC2)C2(CCOCC2)C1", "note": "(stereo not given)", "Percent Effect": -0.6494}
{"smiles": "CCc1nc(CN2CCCN(C(=O)c3cccn3C)CC2)cs1", "Percent Effect": -9.878}
{"smiles": "O=C(c1cc(C2CC2)[nH]n1)N1CCN(Cc2ccsc2)CC1", "Percent Effect": -9.211}
{"smiles": "Cc1nnc(NCc2ccccc2Cl)c(C#N)c1C", "Percent Effect": 4.284}
{"smiles": "Cc1ccc2c(c1)C(NCc1nccn1Cc1ccccc1)CCCO2", "note": "(stereo not given)", "Percent Effect": -18.78}
{"smiles": "CNC(=O)CN1CCC(NC(=O)Cc2ccccc2OC(C)C)CC1", "Percent Effect": -20.84}
{"smiles": "Cc1ccc(S(=O)(=O)NC[C@H]2OC[C@@H](NCc3cccnc3)[C@@H]2O)cc1", "Percent Effect": -9.264}
{"smiles": "CN(C)C(=O)c1ccc(C(C(=O)O)N(C)Cc2ccccc2Cl)cc1", "note": "(stereo not given)", "Percent Effect": 24.87}
{"smiles": "CCc1ccccc1OCCN1CCC(NS(C)(=O)=O)CC1", "Percent Effect": 2.392}
{"smiles": "CC(=O)c1ccc(C(=O)NCc2ccnc(N(C)C)n2)cc1", "Percent Effect": -2.815}
{"smiles": "COC(=O)Cn1c(=O)nc2n1C(=O)N(c1ccccc1)C2", "Percent Effect": -2.891}
{"smiles": "CN(C)c1nccc(C2CCN(c3ncccn3)CC2)n1", "Percent Effect": 131.2}
{"smiles": "O=C(O)C(F)(F)F.O=C(c1cscn1)N1CCc2c(COCC3CC3)cncc2C1", "Percent Effect": 89.35}
{"smiles": "CC(C)c1cnc(N2C[C@H](CO)C[C@H](CN3CCOCC3)C2)nc1", "Percent Effect": -10.14}
{"smiles": "CN(Cc1ccc(-n2cccn2)cc1)c1cc(N)nc(N)n1", "Percent Effect": -3.397}
{"smiles": "Cn1ncnc1NS(=O)(=O)c1ccc(F)cc1Cl", "Percent Effect": -0.8831}
{"smiles": "Cc1nnc2n1CCN(Cc1csc(-c3cnn(C)c3)n1)C2", "Percent Effect": -23.78}
{"smiles": "CN(C)S(=O)(=O)N1CCC(c2ccnc(Nc3ccccn3)n2)C1", "note": "(stereo not given)", "Percent Effect": 92.82}
{"smiles": "O=C(CN1CCN(CC2CCOc3ccccc3C2)CC1)N1CCCC1", "note": "(stereo not given)", "Percent Effect": 1.365}
{"smiles": "CC(C)c1cccc(CSc2nnc(Cn3cncn3)o2)n1", "Percent Effect": -1.93}
{"smiles": "CC(C)n1cc(CN2CCCN(C(=O)c3ccco3)CC2)cn1", "Percent Effect": 13.14}
{"smiles": "CN(c1ncc(S(N)(=O)=O)s1)C1CCc2ccccc2C1", "note": "(stereo not given)", "Percent Effect": 1.957}
{"smiles": "Cc1cc(C(=O)N2C[C@H](CO)C[C@H](CN3CCOCC3)C2)nc(C)n1", "Percent Effect": -11.42}
{"smiles": "Cc1nsc(NC2CCOC3(CCCC3)C2)n1", "note": "(stereo not given)", "Percent Effect": -8.543}
{"smiles": "CC(Nc1nc2c(cnn2C)c(=O)[nH]1)c1ccccn1", "note": "(stereo not given)", "Percent Effect": -0.01009}
{"smiles": "CCCC(C#N)NC(=O)CCCOc1cccc(F)c1", "note": "(stereo not given)", "Percent Effect": -0.6223}
{"smiles": "O=S(=O)(CCc1ccccc1)Cc1nc(C2CC2)no1", "Percent Effect": 20.48}
{"smiles": "Cc1occc1C(=O)NCc1ccc(N2CCCC(C(N)=O)C2)cc1", "note": "(stereo not given)", "Percent Effect": -5.63}
{"smiles": "Cn1cc(CN2CCc3ccc(=O)n(CC4CC4)c3CC2)cn1", "Percent Effect": 115.2}
{"smiles": "Cc1ccc(C(=O)N(Cc2cccc(F)c2)C2CC2)c(=O)[nH]1", "Percent Effect": -0.8552}
{"smiles": "FC(F)(F)c1ccc2nc([C@H]3CCN(C4CCC4)C3)[nH]c2c1", "Percent Effect": 0.6058}
{"smiles": "Cc1nc(C)n(CC2CCCN(CC(=O)N3CCCC3)C2)n1", "note": "(stereo not given)", "Percent Effect": 118.1}
{"smiles": "COc1nccc(N2CCN(Cc3ccc(C)cc3)C(=O)C2)c1C#N", "Percent Effect": 5.242}
{"smiles": "O=C1CCCc2cc(-c3csc(CCN4CCOC4=O)n3)ccc2N1", "Percent Effect": 2.984}
{"smiles": "O=C(O)C(F)(F)F.O=C1CC(c2ccncc2)C2(CCN(C(=O)c3cccs3)CC2)N1", "note": "(stereo not given)", "Percent Effect": 1.39}
{"smiles": "CN(CCNC(=O)Nc1nccs1)Cc1ccc(F)cc1", "Percent Effect": 98.5}
{"smiles": "N#Cc1nccnc1N1CCC(Cc2ccccc2)C1", "note": "(stereo not given)", "Percent Effect": -1.044}
{"smiles": "c1nc(N2CCCC2)ncc1CN1CCCC(CN2CCCCC2)C1", "note": "(stereo not given)", "Percent Effect": 95.39}
{"smiles": "CC(C)(O)CCc1ccc(C(=O)N2CCN(CC(F)(F)F)CC2)cc1", "Percent Effect": 0.1309}
{"smiles": "CCC(NC(=O)C1CCN(S(C)(=O)=O)CC1)c1ccc(OC)c(C)c1", "note": "(stereo not given)", "Percent Effect": -3.123}
{"smiles": "Nc1ncc(C(=O)N2CCC(O)(CO)CC2)c(-c2ccccc2)n1", "Percent Effect": -11.61}
{"smiles": "O=S1(=O)NCC2(CCCN(Cc3ccccn3)C2)Oc2ncccc21", "note": "(stereo not given)", "Percent Effect": 140.3}
{"smiles": "CCN(CC)c1ccc(CNC(=O)C2(C)CCOCC2)cc1F", "Percent Effect": 25.87}
{"smiles": "CN(C)CC1CN(Cc2nnc(-c3ccccc3Cl)o2)CCO1", "note": "(stereo not given)", "Percent Effect": 1.962}
{"smiles": "CN(C(=O)Nc1cccnc1)C1CCN(c2ccc(Cl)cc2)CC1", "Percent Effect": 102.5}
{"smiles": "CC(C)NC(=O)CN(C)C1CCN(c2cnc3ccccc3n2)CC1", "Percent Effect": -13.33}
{"smiles": "CCOC1CCN(C(=O)NCCN(C)C(=O)OC(C)(C)C)CC1", "Percent Effect": 7.411}
{"smiles": "Cc1cc(N2C[C@H](NC(=O)C3(C#N)CCOCC3)[C@@H](C(C)C)C2)ccn1", "Percent Effect": 95.25}
{"smiles": "Cc1nc(N2CCCC2)nc2c1CCN(C(=O)C1CCCC1)CC2", "Percent Effect": 4.07}
{"smiles": "CC(C)Cn1cc(NC(=O)NC(C)(C)c2nccs2)cn1", "Percent Effect": -7.007}
{"smiles": "CCc1ccc(C(=O)N2CC[C@H](Oc3cccnc3C)[C@@H](O)CC2)cc1", "Percent Effect": 61.09}
{"smiles": "COCCNC(=O)Cn1c(C)cc2nc(SC)n(CC(C)C)c(=O)c21", "Percent Effect": 0.09267}
{"smiles": "Cc1cc(C)n(CC2CCCN2C(=O)c2cccnc2N(C)C)n1", "note": "(stereo not given)", "Percent Effect": 118}
{"smiles": "O=C(O)C(F)(F)F.O=C(O)C(F)(F)F.O=C1COC2(CCN(Cc3cccs3)CC2)CN1c1cccnc1", "Percent Effect": 97.28}
{"smiles": "CCn1nc2c(cc1=O)CN(CC(=O)Nc1nncs1)CC2", "Percent Effect": 94.86}
{"smiles": "CNC(=O)[C@H]1C[C@@H]2CN(S(=O)(=O)c3ccc(C)cc3)C[C@@H]2N1C.O=C(O)C(F)(F)F", "Percent Effect": -6.65}
